Screening data deposited in PubChem by National Center for Advancing Translational Sciences (NCATS).
An excerpt weighted towards active compounds, which were near 3.1% of everything screened.
VDR inh – vitamin D3 receptor (human) inhibition | P11473 | AID 504847 | hit rate 0.93% among 400,000 | Potency, µM, without a hit: max response, negative = inhibition, usual class: inhibitors | VDR-SRC2-3 peptide fluorescence polarization, 2 h; note: % is set by controls: 0 for no effect and ±100 for the full control effect
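Signal is fluorescence polarization, reporting how far test compounds block the interaction of VDR with the SRC2-3 coregulator peptide after a 2 h room-temperature incubation.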
TDP1 inh – inhibitors of human tyrosyl-DNA phosphodiesterase TDP1 | recombinant TDP1, AlphaScreen DNA substrate cleavage | Potency, µM (highest dose often 130 µM), for inactives: at the top dose activity change, negative = inhibition, most hits filed as inhibitors | hit rate 0.28% among 350,000 | AID 485290; note: % is set by controls: 0 for no effect and ±100 for the full control effect; nearly all actives have a fitted effect of over 40% in size
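Recombinant E. coli-expressed Tdp1 (1 nM) preincubated with compound 15 min at RT, then 5'-biotin/3'-phosphotyrosine-FITC DNA substrate (15 nM) added for 5 min. AlphaScreen beads (10 ug/ml) added, 10 min RT; tyrosine-FITC cleavage read as signal loss.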
PLK1 PBD block – blocks phosphopeptide binding to human PLK1 polo-box domain. Potency, µM, without a hit: max response, negative = inhibition, hits mostly inhibitors. Plk1 PBD binding of FITC phosphopeptide, fluorescence polarization. hit rate 2.8% among 360,000; note: series mostly up to about 57 µM; % is set by controls: 0 for no effect and ±100 for the full control effect; nearly all actives have a fitted effect of over 65% in size
Pin1 inhibitor – inhibitors of human Pin1. Q13526. Pin1 FP peptide displacement, HiFluor488, 10 min. Potency, µM (titrated, usually from 115 µM), inactives show at the top dose activity, negative = inhibition, actives largely listed as inhibitors. hit rate 0.009% among 390,000. AID 504891; active = well fitted inhibition curve with a large enough effect in the polarisation, with a control signal flat, not every such curve was filed as active; inconclusive = small, poorly fitted or top-dose-only effect, or effect the other way, or a change in a side signal; inactive = no such curve, though single readings can be large or run the other way; the % refers to the polarisation; note: % is set by controls: 0 for no effect and ±100 for the full control effect
Target sequence (Q13526 whole entry, looked up): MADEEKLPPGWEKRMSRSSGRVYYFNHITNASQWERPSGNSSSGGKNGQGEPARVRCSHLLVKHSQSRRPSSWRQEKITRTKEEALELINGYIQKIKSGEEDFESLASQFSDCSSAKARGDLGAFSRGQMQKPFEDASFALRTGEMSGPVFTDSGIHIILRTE
Tb PFK block – blocks T. brucei phosphofructokinase | O15648 | T. brucei PFK, ADP-Glo luminescence | Potency, µM (highest dose often 57.5 µM), inactives show top-dose activity, negative = inhibition, actives largely listed as inhibitors | hit rate 0.17% among 330,000;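 note: 0% = uninhibited 1x PFK enzyme wells and -100% = no-enzyme wells; nearly all actives have a fitted effect of over 60% in size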
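Activity is normalized to no-enzyme wells (full inhibition) and 1.25 nM enzyme wells (no inhibition). Reaction: 0.5 mM F6P, 0.1 mM ATP, 45 min RT, ADP-Glo luminescence; concentration-response curves fitted and classed by quality.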
S-ASM inh – human S-ASM enzyme inhibition; P17405; placental ASM, HMU-PC fluorogenic substrate, 60 min; Potency, µM (highest dose often 57.5 µM), for the others: at the top dose activity change, negative = inhibition, actives largely listed as inhibitors; hit rate 0.006% among 340,000; AID 504937
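Fluorescence read-out (Ex 386 nm, Em 447 nm) after stopping the reaction at pH 10. Enzyme: ASM from human placenta; substrate HMU-PC0, 9 uM final; 60 min, 37 °C. Compound preincubation 10 min, ambient temperature.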
The depositor's hits bear a star; ? = inconclusive; · = no result shown; [ ] = remark or other dose. Unless noted, calls come from the whole dose curve; as a rule, active = well fitted curve in the direction sought with a large enough effect; inconclusive = small, poorly fitted or top-dose-only effect, or another doubt; inactive = no such curve, though single readings can be large; an effect the other way counts as inactive or inconclusive. Potency is the fitted concentration of half-maximal effect.

SMILES	VDR inh	TDP1 inh	PLK1 PBD block	Pin1 inhibitor	Tb PFK block	S-ASM inh
COCCN(CCOC)S(=O)(=O)c1ccc(Cl)nc1	-26%	2%	21µM*	-1%	-3%	3%
O=C(COC(=O)CCC(=O)c1ccc(F)cc1)Nc1ccccc1	-18%	3%	-4%	2%	1%	-1%
COC(=O)COc1cccc(NC(=O)c2ccc(Cl)cc2)c1	?	3%	30µM*	-6%	1%	-3%
O=C(NN1CCOCC1)c1cn(-c2ccccc2)nc1-c1cccs1	-19%	2%	24µM*	10%	-11%	-1%
O=C(O)CCSc1ncnc2sc(-c3ccccc3)cc12	-12%	-3%	17µM*	0%	-1%	13%
COC(=O)c1ccc(Nc2cc(C)nc3nc(C)nn23)cc1	-13%	8%	-7%	1%	1%	4%
CCCCC(CC)COC(=O)CC(C(=O)OCC(CC)CCCC)S(=O)(=O)O (stereo unspecified)	25µM*	10%	·	·	·	·
Oc1cccc(C(=S)N2CCCCC2)c1	?	-5%	11µM*	0%	-12%	3%
COc1ccc(C2C(C(=O)Nc3ccccc3OC)=C(C)Nc3c(C(=O)Nc4ccccc4)cnn32)c(OC)c1 (stereo unspecified)	6%	3%	·	0%	·	·
Cc1ccccc1Oc1nc2c(C)cccn2c(=O)c1/C=C(\C#N)C(=O)NC1CCS(=O)(=O)C1 (stereo unspecified)	40µM*	3%	-11%	18%	-12%	145%
O=C(O)CCCN1C(=O)/C(=C/c2ccc(-c3nc4ccccc4s3)o2)SC1=S	-11%	-3%	?	?	-2%	-9%
O=C(CSc1ccccc1C(=O)O)NC12CC3CC(CC(C3)C1)C2	-25%	·	30µM*	-1%	-2%	1%
O=C(COC(=O)CSc1ccc([N+](=O)[O-])cc1)NCCCc1ccccc1	71µM*	3%	8.4µM*	0%	-4%	-2%
O=C(O)C1Nc2ccc(Br)cc2C2C=CCC12 (stereo unspecified)	?	·	5.3µM*	·	?	-14%
COc1ccc(-c2nc3ccc(C4=C(C)CC(=O)NN4)cc3[nH]2)cc1	-8%	·	·	·	·	·
CCOC(=O)c1ncc2[nH]c3cccc(OC(C)C)c3c2c1C	-14%	17%	·	·	·	·
COc1cccc(C2CC(=O)N3CN(c4ccccc4F)CSC3=C2C#N)c1 (stereo unspecified)	45µM*	7%	-12%	4%	-9%	-4%
CC1=CC(=O)C2C(C)(C)CCC[C@@]2(C)[C@@]1(O)CCc1ccoc1 (stereo partly specified)	50µM*	7%[56.1 µM]	·	·	·	·
CNC(=S)NNC(=O)c1ccc(=O)n(Cc2cccc(C(F)(F)F)c2)c1	-10%	6%	3µM*	-1%	0%	10%
CCCCNC(=O)Cn1c(SCc2cccc(F)c2)nc2ccncc21	-6%	2%	·	-2%	·	·
CCCCNC(=O)c1ccc2nc(-c3cccs3)c(-c3cccs3)nc2c1	-21%	0%	·	0%	·	·
CCOc1ccc2nc3ccc4[nH]onc4c3c2c1	-14%	·	-11%	-3%	·	70%
CCN(CC)c1nc(N)c2c(N)n(-c3ccccc3C)c(=S)c(C#N)c2c1C#N	?	-7%	27µM*	?	4%	2%
Cc1ccc(Nc2ccccc2)cc1	7%	5%[56.1 µM]	0%	-7%	-13%	-4%
CCOC(=O)c1cccc(NC(=O)CSc2ncc3c(n2)-c2ccc(Cl)cc2N(Cc2ccccc2)S3(=O)=O)c1	-2%	0%	·	?	·	·
